Values joined by “and” are separate entries in the source; they are usually repeats but may differ in a detail not shown here. Equal entries are not always repeated. Results filed as inconclusive are left out. A structure can be active in one record and inactive in another. Active and inactive are the calls of the source. Rule for the calls, unless noted: active = hit-call score of the fitted dose curve at least 0.9, where 1 is the maximum; inconclusive = response in the unintended direction; inactive = score below 0.9.
Tests used:
[1] = read-out: Thyroid Hormone Responsive (THRSP), THRSP (gene 7069); assay: LTEA_HepaRG_THRSP: Life Technologies and Expression Analysis (LTEA) Assay for Thyroid Hormone Responsive (THRSP) using HepaRG (AID 2283536; active = hit-call score of the fitted dose curve at least 0.9, where 1 is the maximum; inactive = score below 0.9); details: mRNA level, 48 h; actives raise or lower the signal
Outline: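 Differentiated HepaRG cells treated 48 h in serum-free induction medium with 8 half-log concentrations up to 100 uM (0.5% DMSO), duplicates. THRSP mRNA by TaqMan qRT-PCR normalised to ACTB, GAPDH, POLR2A; bidirectional fit versus DMSO.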

[2] = read-out: Cellular tumor antigen p53 (Homo sapiens) (UniProt P04637); assay: LTEA_HepaRG_TP53: Life Technologies and Expression Analysis (LTEA) Assay for Tumor Protein P53 (TP53) using HepaRG (AID 2283537; active = hit-call score of the fitted dose curve at least 0.9, where 1 is the maximum; inactive = score below 0.9); details: mRNA level, 48 h; actives raise or lower the signal
Outline: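 TP53 transcript measured by qRT-PCR, normalized to three housekeeping genes, after 48 h treatment of human HepaRG cultures with chemicals from 100 uM downward in half-log steps (0.5% DMSO vehicle, serum-free induction medium). Up- or down-regulation fitted against DMSO.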

[3] = read-out: UDP glucuronosyltransferase (UGT1A1), UGT1A1 (gene 54658); assay: LTEA_HepaRG_UGT1A1: Life Technologies and Expression Analysis (LTEA) Assay for UDP glucuronosyltransferase (UGT1A1) using HepaRG (AID 2283538; active = hit-call score of the fitted dose curve at least 0.9, where 1 is the maximum; inactive = score below 0.9); details: mRNA level, 48 h; actives raise or lower the signal
Outline: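 Readout is UGT1A1 transcript level by qRT-PCR, normalized to three housekeeping genes, after 48 h chemical treatment of HepaRG cells. Concentrations ran from 100 uM down in half-log steps with 0.5% DMSO, and gain or loss relative to DMSO was fitted.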

[4] = read-out: UDP glucuronosyltransferase (UGT1A6), UGT1A6 (gene 54578); assay: LTEA_HepaRG_UGT1A6: Life Technologies and Expression Analysis (LTEA) Assay for UDP glucuronosyltransferase (UGT1A6) using HepaRG (AID 2283539; active = hit-call score of the fitted dose curve at least 0.9, where 1 is the maximum; inactive = score below 0.9); details: mRNA level, 48 h; actives raise or lower the signal
Outline: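 Endpoint is UGT1A6 transcript induction or loss in a human liver cell line, quantified by TaqMan qRT-PCR 48 h after dosing. Concentrations ran from 100 uM downward in half-log steps in 0.5% DMSO; activity was fitted in both directions versus vehicle.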

[5] = read-out: X-box binding protein 1 (XBP1), XBP1 (gene 7494); assay: LTEA_HepaRG_XBP1: Life Technologies and Expression Analysis (LTEA) Assay for X-box binding protein 1 (XBP1) using HepaRG (AID 2283540; active = hit-call score of the fitted dose curve at least 0.9, where 1 is the maximum; inactive = score below 0.9); details: mRNA level, 48 h; actives raise or lower the signal
Outline: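 Human HepaRG monolayers receive test chemical for 48 h across an eight-point half-log series starting at 100 uM. XBP1 mRNA gain or loss is scored against DMSO by qRT-PCR.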

[6] = ATG_XTT_Cytotoxicity: Cytotoxicity Assessment in the Attagene TRANS-FACTORIAL HepG2 Assay (AID 2283584);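 for AC50: XTT signal for cell number as viability in transfected HepG2 cells; cells exposed to compound for 24 h before reading; active means loss of viability signal versus DMSO baseline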
Outline: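 Transfect HepG2 with GAL4-UAS reporter units, dose compound, incubate 24 h, then measure viable cell number by XTT. Fit concentration response against DMSO baseline.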

[7] = molecular target: Cellular tumor antigen p53 (Homo sapiens) (UniProt P04637); assay: TOX21_p53_BLA_p2_ratio: Tox21 HCT-116 p53 Agonism Beta-lactamase Assay, Ratio, Phase 2 (AID 2283592)
Outline: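 An inducible beta-lactamase reporter in HCT116 cells signals p53 pathway activation. After 16 h chemical exposure at 37C, cells load CCF4-AM substrate for 2 h at room temperature; activity is the cleaved/uncleaved emission ratio relative to DMSO.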

[8] = TOX21_p53_BLA_p3_viability: Viability Assessment in the Tox21 HCT-116 p53 Agonism Beta-lactamase Assay, Phase 3 (AID 2283593);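 note: cells exposed to compound for 16 h before reading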
Outline: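 HCT116 cells, 4000/well, dosed 5 h after plating by pin transfer (217-fold dilution from DMSO stock) and incubated 16 h at 37C, 5% CO2. Viability read as ATP luminescence with CellTiter-Glo after 30 min at room temperature.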

[9] = TOX21_p53_BLA_p4_viability: Viability Assessment in the Tox21 HCT-116 p53 Agonism Beta-lactamase Assay, Phase 4 (AID 2283597);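 note: hits lower the luminescence signal meaning cytotoxicity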
Outline: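 Compound exposure of HCT116 cells lasts 16 h at 37C, 5% CO2, with DMSO stocks diluted 217-fold. Cellular ATP is then quantified by CellTiter-Glo luminescence after 30 min at room temperature.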

[10] = molecular target: Cellular tumor antigen p53 (Homo sapiens) (UniProt P04637); assay: TOX21_p53_BLA_p5_ratio: Tox21 HCT-116 p53 Agonism Beta-lactamase Assay, Ratio, Phase 5 (AID 2283599)
Outline: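 HCT-116 p53-bla cells (4000/well) plated 5 h, dosed with compound (217-fold DMSO dilution) for 16 h at 37 C; CCF4-AM substrate 2 h at room temperature. Activity is the 460/530 nm emission ratio (405 nm excitation), fitted in gain-of-signal direction versus DMSO.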

[11] = TOX21_p53_BLA_p5_viability: Viability Assessment in the Tox21 HCT-116 p53 Agonism Beta-lactamase Assay, Phase 5 (AID 2283600)
Outline: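 Counter-readout for cytotoxicity: ATP-dependent luminescence from CellTiter-Glo, read in the beta-lactamase wells after 30 min at RT, following a 16 h compound exposure at 37C.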

[12] = molecular target: Cellular tumor antigen p53 (Homo sapiens) (UniProt P04637); assay: TOX21_p53_BLA_p4_ratio: Tox21 HCT-116 p53 Agonism Beta-lactamase Assay, Ratio, Phase 4 (AID 2283601)
Outline: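 HCT-116 p53 beta-lactamase reporter cells (4000/well) preincubated 5 h, then compound (217-fold dilution of DMSO stock) for 16 h at 37C. CCF4-AM substrate added 2 h at room temperature; 460/530 nm emission ratio fitted upward versus DMSO.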

[13] = Tanguay_ZF_120hpf_MORT_legacy: (Legacy) Oregon State University Tanguay Lab 120 Hour Post-fertilization zebrafish Assay for Mortality (AID 2283633);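 for AC50: fitted as increase in binary mortality versus DMSO negative control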
Outline: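 Mortality endpoint from a multiplexed whole-embryo zebrafish screen. Dechorionated wild-type embryos received compound at 6 hpf and remained under static exposure at 28C until 120 hpf, with death noted as a present/absent call.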

[14] = Tanguay_ZF_120hpf_AXIS_legacy: (Legacy) Oregon State University Tanguay Lab 120 Hour Post-fertilization zebrafish Assay for Body Axis Malformation (AID 2283635)
Outline: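 Static 6–120 hpf chemical exposure of dechorionated wild-type 5D zebrafish, one per well at 28C; morphology endpoint scored binary at 120 hpf relative to DMSO control.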

[15] = Tanguay_ZF_120hpf_SNOU_legacy: (Legacy) Oregon State University Tanguay Lab 120 Hour Post-fertilization zebrafish Assay for Snout Malformation (AID 2283637)
Outline: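 Dechorionated tropical 5D wild-type zebrafish embryos exposed statically from 6 to 120 hpf at 28C, one per well, in 0.64% DMSO. Snout malformation scored as present/absent by brightfield at 120 hpf; dead embryos not scored.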

[16] = Tanguay_ZF_120hpf_JAW_legacy: (Legacy) Oregon State University Tanguay Lab 120 Hour Post-fertilization zebrafish Assay for Jaw Malformation (AID 2283638);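 for AC50: active means more embryos with jaw malformation than DMSO controls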
Outline: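 Static waterborne exposure of dechorionated wild-type (Tropical 5D) zebrafish from 6 to 120 hpf at 28C, 0.64% DMSO vehicle; 5uM trimethyltin chloride served as positive control. Jaw morphology recorded as binary at 120 hpf.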

[17] = Tanguay_ZF_120hpf_OTIC_legacy: (Legacy) Oregon State University Tanguay Lab 120 Hour Post-fertilization zebrafish Assay for Otic Vesicle Malformation (AID 2283639)
Outline: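 Embryos from 5D wild-type adults exposed in plates; DMSO 0.64% v/v final. Sealed, light-protected, 28C, static to 120 hpf. Otic vesicle malformation recorded as binary endpoint; gain-of-signal fitted vs DMSO.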

[18] = Tanguay_ZF_120hpf_PE_legacy: (Legacy) Oregon State University Tanguay Lab 120 Hour Post-fertilization zebrafish Assay for Pericardial Edema (AID 2283640);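 for AC50: potency for increased incidence of pericardial edema versus DMSO baseline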
Outline: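 Read-out is the presence or absence of pericardial edema at 120 hpf under brightfield, with gain of signal fitted against DMSO controls. Larvae (5D wild-type) were statically exposed at 28C with 0.64% final DMSO.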

[19] = TOX21_p53_BLA_p2_viability: Viability Assessment in the Tox21 HCT-116 p53 Agonism Beta-lactamase Assay, Phase 2 (AID 2283591);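 note: actives lower the ATP signal meaning cytotoxicity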
Outline: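 HCT116 p53-bla cells, 4000/well, dosed after 5 h plating (217-fold dilution of DMSO stocks) and incubated 16 h at 37C. Viability taken as cellular ATP by CellTiter-Glo luminescence after 30 min RT; signal loss marks cytotoxicity.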

[20] = molecular target: Cellular tumor antigen p53 (Homo sapiens) (UniProt P04637); assay: TOX21_p53_BLA_p3_ratio: Tox21 HCT-116 p53 Agonism Beta-lactamase Assay, Ratio, Phase 3 (AID 2283596)
Outline: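 HCT116 p53-bla cells (4000/well) given compound in DMSO (217-fold dilution) after 5 h, incubated 16 h at 37C. CCF4-AM substrate 2 h at room temperature; 460/530 nm emission ratio, gain fitted against DMSO.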

Measured: AC50

Sequence of Cellular tumor antigen p53 (Homo sapiens) (P04637 whole entry, looked up): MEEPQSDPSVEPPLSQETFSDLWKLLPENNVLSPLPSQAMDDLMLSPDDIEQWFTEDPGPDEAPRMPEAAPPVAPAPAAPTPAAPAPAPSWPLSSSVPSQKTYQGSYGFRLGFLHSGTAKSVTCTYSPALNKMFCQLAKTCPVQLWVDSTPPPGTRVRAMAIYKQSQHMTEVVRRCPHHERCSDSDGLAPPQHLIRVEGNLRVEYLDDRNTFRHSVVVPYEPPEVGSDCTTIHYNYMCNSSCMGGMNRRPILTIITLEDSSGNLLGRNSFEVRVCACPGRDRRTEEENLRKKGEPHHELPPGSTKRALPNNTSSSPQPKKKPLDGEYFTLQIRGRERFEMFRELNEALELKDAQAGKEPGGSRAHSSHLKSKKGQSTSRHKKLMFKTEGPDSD

CCOP(=S)(OCC)SCSP(=S)(OCC)OCC
active: [1] 50 µM | [2] 0.217 µM | [3] 14.8 µM | [5] 0.245 µM
not listed: [19] | [20]
inactive: all other assays above

CC(C)(C)CC(C)(C)c1ccc(O)cc1
inactive: [1] | [2] | [3] | [4] | [5] | [6] | [8] | [20] | [12] | [13] | [14] | [17] | [18]
active: [6] 26.7 µM and 58.4 µM and 53.9 µM | [19] 64.5 µM and 42.4 µM | [7] 74.7 µM and 35.4 µM | [8] 35 µM | [20] 41.9 µM | [9] 69 µM and 22.2 µM | [10] 61.9 µM and 38.6 µM | [11] 65.3 µM and 39.6 µM | [12] 79.4 µM

C=CC(=O)OCCCCCC(C)C
not listed: [6] | [7]
inactive: all other assays above

CCOP(=S)(OCC)SCCS(=O)(=O)CC
inactive: [6]

O=CC=O
inactive: [6]

COc1cc(-c2ccc(N)c(OC)c2)ccc1N
inactive: [1] | [2] | [4] | [5] | [6] | [19] | [7] | [8] | [20] | [9] | [10] | [11] | [12] | [13] | [14] | [15] | [16] | [17] | [18]
active: [1] 42.9 µM | [3] 25.4 µM and 22.1 µM | [7] 63 µM | [20] 63.6 µM | [10] 71.3 µM | [12] 64 µM | [15] 12 µM | [16] 47 µM | [18] 12.5 µM

O=[N+]([O-])c1ccc(O)c([N+](=O)[O-])c1
active: [1] 9.32 µM | [2] 13.2 µM | [3] 13.2 µM | [4] 20.2 µM | [5] 13.2 µM | [7] 69 µM and 63.7 µM | [20] 78.5 µM | [10] 79.2 µM | [13] 26.4 µM
inactive: [6] | [19] | [8] | [20] | [9] | [10] | [11] | [12] | [15] | [16] | [17] | [18]

C=C(C)C(=O)[O][Sn]([CH2]CCC)([CH2]CCC)[CH2]CCC
active: [1] 0.381 µM | [3] 9.35 µM | [4] 2.63 µM | [6] 2.32 µM | [19] 1.88 µM | [7] 41.1 µM | [8] 1.18 µM | [20] 17.5 µM | [9] 1.5 µM | [10] 35.9 µM | [11] 1.74 µM | [12] 28.7 µM | [13] 1.77 µM
inactive: [2] | [5] | [14] | [15] | [16] | [17] | [18]

CN(CCCC(=O)c1cccnc1)N=O
inactive: [6]

O=C(Nc1ccc2[nH]ccc2c1)c1cc2cc(F)ccc2n1Cc1cccc(F)c1
inactive: [5] | [11] | [13] | [14] | [15] | [16] | [17] | [18]
active: [1] 28.3 µM | [2] 12.4 µM | [3] 50 µM | [4] 30.2 µM | [7] 59.4 µM | [20] 86.7 µM | [9] 46.1 µM | [10] 83.2 µM | [12] 42.2 µM

C[C@]12CCC(=O)C[C@@H]1CC[C@@H]1[C@@H]2CC[C@]2(C)[C@@H](O)CC[C@@H]12
not listed: [8]
inactive: all other assays above

CCN1CCC2(CC1)COc1cc3c(cc12)N(C(=O)c1ccc(-c2ccc(-c4nnc(C)o4)cc2C)cc1)CC3
inactive: [3] | [20] | [10] | [13] | [14] | [15] | [16] | [17] | [18]
active: [1] 46.8 µM | [2] 46.8 µM | [4] 15.4 µM | [5] 27.4 µM | [19] 54.7 µM | [7] 64.8 µM | [8] 67.5 µM | [9] 45.7 µM | [11] 64.2 µM | [12] 57.4 µM

From PubChem BioAssay (EPA / NIEHS)
